JMJD2A Tudor inh: JMJD2A Tudor domain (human) inhibition | actives 4.4% (n = 390,000) | AlphaScreen JMJD2A-Tudor / H3K4me3 peptide binding | AID 504339 | Potency, µM (highest dose often 114 µM), inactives show at the highest dose activity change, negative = inhibition, hits mostly inhibitors | O75164; further: potency means the concentration at half of the fitted maximal effect; on the % scale 0 is the no-effect control and ±100 the full control effect; nearly all actives have a fitted effect of over 50% in size
Target sequence (O75164 whole entry, looked up, the tested form may be a part): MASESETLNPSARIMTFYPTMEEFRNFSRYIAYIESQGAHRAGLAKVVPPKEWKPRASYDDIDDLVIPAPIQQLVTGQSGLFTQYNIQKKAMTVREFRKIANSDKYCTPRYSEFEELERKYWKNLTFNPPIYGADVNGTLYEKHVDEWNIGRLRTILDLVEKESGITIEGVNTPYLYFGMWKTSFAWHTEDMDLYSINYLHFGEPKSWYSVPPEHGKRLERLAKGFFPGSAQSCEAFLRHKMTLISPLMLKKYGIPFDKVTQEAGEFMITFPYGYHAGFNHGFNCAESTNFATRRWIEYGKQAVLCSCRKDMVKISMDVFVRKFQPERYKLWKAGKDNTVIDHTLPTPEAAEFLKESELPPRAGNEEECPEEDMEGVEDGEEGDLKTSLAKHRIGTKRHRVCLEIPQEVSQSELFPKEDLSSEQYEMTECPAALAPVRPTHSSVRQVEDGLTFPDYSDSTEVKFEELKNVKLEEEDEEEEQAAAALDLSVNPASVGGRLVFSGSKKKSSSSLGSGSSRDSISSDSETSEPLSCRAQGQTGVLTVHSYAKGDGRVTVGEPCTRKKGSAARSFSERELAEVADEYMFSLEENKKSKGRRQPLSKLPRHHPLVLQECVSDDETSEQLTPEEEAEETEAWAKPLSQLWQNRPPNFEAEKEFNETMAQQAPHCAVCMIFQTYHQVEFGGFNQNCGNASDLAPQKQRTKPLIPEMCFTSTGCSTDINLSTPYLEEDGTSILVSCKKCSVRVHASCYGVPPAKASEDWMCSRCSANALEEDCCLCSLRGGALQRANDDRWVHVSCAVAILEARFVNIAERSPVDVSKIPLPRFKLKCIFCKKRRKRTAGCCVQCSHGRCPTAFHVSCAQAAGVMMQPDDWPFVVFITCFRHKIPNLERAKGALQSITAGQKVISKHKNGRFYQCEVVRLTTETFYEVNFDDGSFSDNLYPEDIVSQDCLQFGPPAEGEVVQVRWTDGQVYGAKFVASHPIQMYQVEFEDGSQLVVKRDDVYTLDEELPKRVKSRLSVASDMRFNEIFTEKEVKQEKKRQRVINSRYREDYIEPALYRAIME
HP1b binding inh: inhibitors of HP1-beta chromodomain binding to methylated histone tails; AlphaScreen HP1-beta / biotin-H3K9me3 peptide binding; Potency, µM (highest dose often 114 µM), inactives show top-dose activity change, negative = inhibition, hits mostly inhibitors; actives 0.56% (n = 390,000); further: potency means the concentration at half of the fitted maximal effect; nearly all actives have a fitted effect of over 70% in size
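Compound inhibition of the preformed complex between 50 nM HP1-beta and 50 nM biotinylated H3K9me3 peptide was read by AlphaScreen. Buffer was PBS pH 7.4 with 0.01% Tween-20. Incubations ran 30 min at room temperature, with 10 ug/mL donor/acceptor beads.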
PI5P4Ka inh: PI5P4K alpha (human) kinase inhibition; P48426; PI5P4Kalpha enzyme, ADP-Glo luminescence, 60 min; active compounds read low; max response, %; actives 1.2% (n = 330,000); AID 652105; active means max response of -50% or lower; inconclusive means between -30% and -50%; inactive means -30% or higher; further: value at the top dose of about 77 µM; on the % scale 0 is the no-effect control and ±100 the full control effect
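PI5P4Kalpha ADP-Glo assay; 5 microM ATP final; 60 min RT reaction; HEPES pH 7.4/EGTA/CHAPS, 5% DMSO; controls lacking substrate or enzyme; luminescent end-point.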
PLK1 PBD block: PLK1 (human) polo-box domain binding inhibition | Plk1 PBD binding of FITC phosphopeptide, fluorescence polarization | Potency, µM, without a hit: max response, negative = inhibition, actives largely listed as inhibitors | actives 2.8% (n = 360,000) | AID 720504; further: potency means the concentration at half of the fitted maximal effect; series mostly up to about 57 µM; on the % scale 0 is the no-effect control and ±100 the full control effect; nearly all actives have a fitted effect of over 65% in size
BAZ2B inh: BAZ2B (human) inhibition; actives 4.4% (n = 360,000); Potency, µM (titrated, usually from 114 µM), without a hit: at the top dose activity change, negative = inhibition, usual class: inhibitors; AlphaScreen BAZ2B-H3K14Ac peptide displacement; Q9UIF8; further: potency means the concentration at half of the fitted maximal effect; on the % scale 0 is the no-effect control and ±100 the full control effect; nearly all actives have a fitted effect of over 60% in size
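Complex of BAZ2B and biotin-H3K14Ac (50 nM apiece) forms over 30 min at RT, then faces library compounds up to 110 uM for another 30 min; AlphaScreen beads added, 20 min dark incubation, luminescence read.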
G9a block: blocks human histone lysine methyltransferase G9a | actives 8.8% (n = 350,000) | Potency, µM (series often up to 102 µM), for inactives: top-dose activity, negative = inhibition, hits mostly inhibitors | Q96KQ7 | G9a H3K9 monomethylation, AlphaScreen, 2 h | AID 504332; further: potency means the concentration at half of the fitted maximal effect; on the % scale 0 is the no-effect control and ±100 the full control effect; nearly all actives have a fitted effect of over 75% in size
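Using a bead-based AlphaScreen, monomethylated H3K9 product from 2 h room-temperature reactions (G9a 20 nM, peptide 500 nM, SAM 20 uM) was detected with 0.5 ug/mL rabbit anti-H3K9me1 antibody.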
ADP-Glo counter: counter-screen for PI5P4K inhibitors: ADP-Glo detection interference, no enzyme; shares compounds with PI5P4Ka inh; ADP-Glo detection counter-screen, luciferase luminescence, no enzyme; Potency, µM (series often up to 76.9 µM), without a hit: at the highest dose activity change, negative = inhibition, actives largely listed as inhibitors; 1,100 tested, under 10 active
The depositor's hits bear a star; ? = inconclusive; · = no result given; [ ] = remark or other dose. The list is not random: actives were taken first. Their share in the collection is about 12%. Unless noted, the call rests on the fitted dose curve; in most records, active means well fitted curve in the direction sought with a large enough effect; inconclusive means small, poorly fitted or top-dose-only effect, or another doubt; inactive means no such curve, though single readings can be large; an effect the other way counts as inactive or inconclusive.

SMILES	JMJD2A Tudor inh	HP1b binding inh	PI5P4Ka inh	PLK1 PBD block	BAZ2B inh	G9a block	ADP-Glo counter
Cc1ccc(OCc2cc(C(=O)N3CCCC(C)C3)no2)cn1 (configuration not stated)	·	·	-0.5	-12.5%	·	·	·
NC(Cc1ccc(C(F)(F)F)cc1)c1csc(NC(=O)Nc2ccccc2Oc2ccccc2)n1 (configuration not stated)	·	·	-50.3*	-3.7%	·	·	-1.2%
COc1ccc(CCC(=O)NCC2CCCCC2)cc1OC	-11.5%	36.1%	1.5	-1.6%	4.7%	-5.1%	·
Cn1c(=O)n(-c2cccc(Cl)c2)c(=O)c2sc3ccccc3c21	8.2%	27.4%	·	·	-0.7%	8.2%[59 µM]	·
O=C(c1ccc(Br)cc1)c1cc2ccc(O)cc2oc1=O	?	-2.1%	-62.7*	10.6µM*	-38.7%	70.8µM*	-5.1%
COc1cc(C(=O)Nc2scc(-c3ccc(Br)cc3)c2C(=O)O)cc(OC)c1OC	-9.3%	20.9%	-97.8*	?	?	?	1.7%
O=C1/C(=C/c2cccnc2)CC/C1=C\c1cccnc1	-3.5%	42.0%	-10.5	-11.7%	·	-46.5%	·
O=C(NCc1ccc(Cl)cc1)N1CCN(C(=O)c2ccccc2)CC1	·	·	0.5	0.7%	·	·	·
Cc1ccccc1NC(=O)CSc1nc2[nH]c(=O)cc(O)c2s1	-8.3%	27.8%	-62.0*	-6.7%	4.4%	?	-9.8%
NC(=O)c1c(NC(=O)c2nc(SCc3ccccc3F)ncc2Cl)sc2c1CCCC2	-0.9%	37.1%	·	·	?	?	·
CC1(OC(=O)CCc2ccccc2)C(=O)C=C2C=C(c3ccc(C#N)cc3)N(Cc3ccco3)C=C2C1=O (configuration not stated)	?	-18.8%	-52.8*	-24.2%	-34.9%	?	3.2%
Cc1ccc(/C=C2\C(=O)ON=C2c2ccccc2)o1	-33.6%	?	2.6	?	-19.7%	-12.6%	·
COc1ccc(OC)c(NC(=O)COC(=O)c2cc3c(s2)CCC3)c1	28.2µM*	14.1µM*	-83.0*	?	10µM*	·	-1.0%
COc1ccccc1C(=O)Nc1ccc(C(=O)Nc2ccccc2C(=O)O)cc1	-9.9%	17.8%	-79.5*	-1.3%	-9.2%	-19.8%	0.6%
COc1cc(C(=O)NC(C)c2cc(C)ccc2C)ccc1OCC(=O)N1CCOCC1 (configuration not stated)	-4.3%	14.4%	3.7	-11.8%	-4.4%	-0.8%[12.7 µM]	·
Cc1ccc(NC(=O)c2c3c(nc4ccccc24)CCC3)cc1S(=O)(=O)N(C)C	-29.9%	-13.7%	-51.9*	-12.6%	?	-38.7%	3.1%
O=C(Nc1ccsc1C(=O)O)c1cccc(C(F)(F)F)c1	-25.4%	36.6%	-58.4*	1.8%	-41.5%	-20.1%	1.8%
NC(=O)c1ccsc1NC(=O)COC(=O)c1ccccc1F	-7.8%	17.6%	-54.3*	-2.2%	10.8%	-12.4%[12.7 µM]	-10.4%
C=CCNC(=S)NNC(=O)c1ccc(OCCC)cc1	-0.4%	45.8%	4.1	-6.9%	-2.0%	7.8%[59 µM]	·
COc1ccc(S(=O)(=O)N(CC(=O)Nc2ccc3c(c2)OCO3)c2ccccc2OC)cc1	-23.7%	10.0%	-11.2	-3.8%	-26.9%	-18.5%[59 µM]	·
COc1ccc(NC(=O)CN(C)C(=O)c2cccc(-n3cccc3)c2)cc1	22.4µM*	25.1µM*	-62.4*	?	11.2µM*	44.7µM*	-3.0%
CCn1c2ccccc2c2cc(/C(C)=N/O)ccc21	-19.3%	29.1%	0.8	2.9%	-7.6%	-1.1%[59 µM]	·
CCOC(=O)N1CCN(C(=O)CCS(=O)(=O)c2ccc3c(c2)CCN3C(=O)CC)CC1	-0.8%	38.4%	?	-4.5%	-13.6%[57.1 µM]	2.2%	-1.9%
COc1ccccc1OCC(=O)N(Cc1ccc(Cl)cc1)CC1CCCO1 (configuration not stated)	-11.6%	13.0%	·	·	0.5%	7.2%[59 µM]	·
CC1CCCCC1NC(=O)COC(=O)c1c2c(nc3ccccc13)/C(=C\c1ccco1)CC2 (configuration not stated)	44.7µM*	?	-74.3*	?	·	·	-3.0%
SMILES	JMJD2A Tudor inh	HP1b binding inh	PI5P4Ka inh	PLK1 PBD block	BAZ2B inh	G9a block	ADP-Glo counter
Cc1ccc(-c2csc(NC(=O)c3ccccc3Cl)c2C(=O)O)cc1	-21.1%	18.9%	-54.6*	-25.1%	-13.2%	4.2%	4.3%
COC(=O)c1ccccc1NC(=O)[C@H]1O[C@@H]2OC(C)(C)O[C@@H]2[C@H]2OC(C)(C)O[C@H]21	-15.1%	11.7%	·	·	-1.8%	-31.4%[59 µM]	·
CC(=O)Oc1ccc(C(=O)Nc2cccc(C(=O)Nc3ccccc3C(=O)O)c2)cc1	-11.4%	18.5%	-51.0*	-12.8%	0.8%	14.0%	3.0%
CCOC(=O)c1c(-c2ccco2)csc1NC(=O)COC(=O)c1cnc(C)cn1	?	?	-51.2*	-12.4%	50.1µM*	6.1%[0.501 µM]	0.4%
COCCNC(=O)C(c1ccc(Cl)cc1)N(Cc1ccco1)C(=O)CCC(=O)Nc1ccccn1 (configuration not stated)	-15.4%	-0.2%	-53.1*	-1.4%	-7.0%	-4.5%	1.8%
CCc1c(C)sc(NC(=O)Cn2nc(C)c([N+](=O)[O-])c2C)c1C(N)=O	-18.8%	?	-58.2*	5.97µM*	-30.6%	3.55µM*	-0.2%
CCCCOC(=O)Nc1ccc(S(=O)(=O)Nc2ncccn2)cc1	-5.2%	38.4%	-4.1	-4.3%	-1.4%	·	·
COc1ccc(CNC(=O)CCCc2cn(C)c3ccccc23)c(OC)c1	?	-7.2%	·	·	?	-26.3%[59 µM]	·
COc1ccc(Nc2nc(N)c(C(=O)c3ccc(F)cc3)s2)cc1	?	-4.1%	-53.9*	-2.6%	20.7%	?	0.9%
Cc1oc(-c2ccc(Cl)cc2)cc1C(=O)N1CCC1(C)C(=O)O (configuration not stated)	·	·	-51.9*	?	·	·	-4.2%
COCCCN1C(=O)C(CC(=O)NC2CCCCC2)CC(C(=O)N(C)C)=C1C (configuration not stated)	·	·	1.5	-1.9%	·	·	·
COC(=O)c1cc(OC)c(OC)cc1NC(=O)c1ccc2c(c1)CCN2S(=O)(=O)c1ccccc1	-0.9%	13.4%	·	·	-9.6%	6.7%[59 µM]	·
COc1cccc(C(=O)NCc2cn3ccccc3n2)c1	?	-3.9%	·	·	-18.8%	?	·
